# Experimental data reported in PubChem BioAssay (NCATS).
# Where “and” joins values, the source holds several entries; their conditions need not be identical. Equal entries are not always repeated. Inconclusive results are not listed. A call without a number means that no potency is given here. A structure can be active in one record and inactive in another. Calls of active or inactive are those of the source. Unless noted, calls follow the shape of the dose curve; as a rule, active = well fitted curve in the direction sought with a large enough effect; inconclusive = small, poorly fitted or top-dose-only effect, or another doubt; inactive = no such curve, though single readings can be large; an effect the other way counts as inactive or inconclusive.
# Experiments:
# [1] = Cellular Toxicity (caspase-3) N2a (AID 665); details: N2a cells, luminescence, normalized: DMSO 0%, 10 µM staurosporine 100%; series mostly up to 92.2 µM;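 also: compound exposure lasted 16 h at 37 °C before readout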
# Procedure, shortened: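 Luminescent Caspase-Glo 3/7 readout in N2a mouse neuroblastoma cells after 16 h compound exposure at 37 °C. Signal scaled to DMSO (basal) and 10 uM staurosporine (100%). Concentration-response fitted with Hill equation for AC50.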
# [2] = Cellular Toxicity (caspase-3) NIH 3T3 (AID 666); details: NIH 3T3 caspase-3 activation, apoptosis/toxicity; series mostly up to 92.2 µM; also: potency is read from the fitted curve at half-maximal effect
# Procedure, shortened: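 NIH 3T3, 1000 cells/well, 5 hr settle then 16 hr compound at 37°C; Caspase-Glo 3/7, 20 min RT, luminescence. DMSO = basal, 100 uM tamoxifen = 100%. Hill-equation AC50, qHTS.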
# [3] = Cellular Toxicity (caspase-3) Renal Proximal Tubule (AID 667); details: renal proximal tubule cells, primary cells freshly taken from rat, solvent-only wells 0%, staurosporine 100%; series mostly up to 91.7 µM;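 also: cells exposed to compound for 16 hours at 37 °C before detection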
# Procedure, shortened: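 Luminescent caspase 3/7 signal from peptide-aminoluciferin cleavage measures apoptosis in freshly isolated rat kidney proximal tubule cells after 16 h compound exposure. Concentration-response data are normalized to DMSO and 10 uM staurosporine, and AC50 values come from Hill equation fits.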
# [4] = target: Cytochrome P450 3A4 (Homo sapiens) (UniProt P08684); experiment: qHTS Assay for Inhibitors and Substrates of Cytochrome P450 3A4 (AID 884); details: recombinant CYP3A4, Luciferin-PPXE luminescence; series mostly up to 57.1 µM; also: nearly all actives have a fitted effect of over 50% in size; also: potency is read from the fitted curve at half-maximal effect
# Cytochrome P450 3A4 (Homo sapiens), sequence (P08684 whole entry, looked up): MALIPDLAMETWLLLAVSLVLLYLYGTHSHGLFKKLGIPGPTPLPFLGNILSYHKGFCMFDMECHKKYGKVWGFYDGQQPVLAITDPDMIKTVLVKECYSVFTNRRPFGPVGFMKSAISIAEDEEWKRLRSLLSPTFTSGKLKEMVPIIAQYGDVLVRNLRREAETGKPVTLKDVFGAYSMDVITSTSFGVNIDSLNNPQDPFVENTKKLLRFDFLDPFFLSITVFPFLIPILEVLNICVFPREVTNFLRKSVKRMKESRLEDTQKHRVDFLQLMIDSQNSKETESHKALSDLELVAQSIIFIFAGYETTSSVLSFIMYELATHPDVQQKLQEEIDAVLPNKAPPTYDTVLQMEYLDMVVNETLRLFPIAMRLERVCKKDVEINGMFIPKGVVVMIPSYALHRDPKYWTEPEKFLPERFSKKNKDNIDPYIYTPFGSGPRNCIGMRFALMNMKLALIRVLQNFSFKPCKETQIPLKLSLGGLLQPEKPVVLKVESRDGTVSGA
# Procedure, shortened: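 Luminescent readout of luciferin produced by CYP3A4 (20 nM) dealkylation of Luciferin-PPXE, 25 uM (its KM). NADPH-driven reaction ran 60 min at RT after 10 min compound preincubation; data scaled to 57 uM ketoconazole as 100% inhibition.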
# [5] = target: Cytochrome P450 3A4 (Homo sapiens) (UniProt P08684); experiment: qHTS Assay for Activators of Cytochrome P450 3A4 (AID 885); details: recombinant CYP3A4, Luciferin-PPXE luminescence, 60 min; series mostly up to 57.1 µM; also: nearly all actives have a fitted effect of over 65% in size; also: potency is read from the fitted curve at half-maximal effect
# Procedure, shortened: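 Human CYP3A4 dealkylates Luciferin-PPXE to luciferin, which luciferase detection converts to light. Substrate was at its KM (25uM), buffer 200mM KPO4, reaction 60 min at RT.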
# [6] = target: Cytochrome P450 2C9 (Homo sapiens) (UniProt P11712); experiment: qHTS Assay for Inhibitors and Substrates of Cytochrome P450 2C9 (AID 883); details: recombinant CYP2C9, luciferin-H luminescence, 60 min; series mostly up to 57.1 µM; also: nearly all actives have a fitted effect of over 60% in size; also: potency is read from the fitted curve at half-maximal effect
# Cytochrome P450 2C9 (Homo sapiens), sequence (P11712 whole entry, looked up): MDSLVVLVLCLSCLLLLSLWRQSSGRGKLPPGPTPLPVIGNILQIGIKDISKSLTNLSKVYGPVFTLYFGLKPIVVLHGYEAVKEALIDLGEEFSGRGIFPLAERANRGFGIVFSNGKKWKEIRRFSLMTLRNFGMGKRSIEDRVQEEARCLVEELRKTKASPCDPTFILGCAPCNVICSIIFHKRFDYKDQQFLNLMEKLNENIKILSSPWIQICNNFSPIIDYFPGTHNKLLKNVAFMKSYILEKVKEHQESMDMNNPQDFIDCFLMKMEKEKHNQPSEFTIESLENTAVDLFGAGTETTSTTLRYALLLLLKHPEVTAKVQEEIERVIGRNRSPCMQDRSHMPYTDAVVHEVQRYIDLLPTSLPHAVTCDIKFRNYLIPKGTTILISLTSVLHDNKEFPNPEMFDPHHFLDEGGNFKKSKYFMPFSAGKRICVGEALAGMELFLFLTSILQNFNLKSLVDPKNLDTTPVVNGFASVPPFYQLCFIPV
# Procedure, shortened: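 Human CYP2C9 (10nM) with Luciferin-H at 100uM (its KM) in 25mM KPO4; compound preincubated 10 min at 37C, then NADPH regeneration for 60 min at 37C. Luciferin read by luminescence after detection reagent; normalized to 57uM sulphaphenazole as full inhibition.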
# [7] = target: Cytochrome P450 2D6 (Homo sapiens) (UniProt P10635); experiment: qHTS Assay for Inhibitors and Substrates of Cytochrome P450 2D6 (AID 891); details: recombinant CYP2D6, luciferin-ME EGE luminescence; series mostly up to 57.1 µM; also: nearly all actives have a fitted effect of over 60% in size; also: potency is read from the fitted curve at half-maximal effect
# Cytochrome P450 2D6 (Homo sapiens), sequence (P10635 whole entry, looked up): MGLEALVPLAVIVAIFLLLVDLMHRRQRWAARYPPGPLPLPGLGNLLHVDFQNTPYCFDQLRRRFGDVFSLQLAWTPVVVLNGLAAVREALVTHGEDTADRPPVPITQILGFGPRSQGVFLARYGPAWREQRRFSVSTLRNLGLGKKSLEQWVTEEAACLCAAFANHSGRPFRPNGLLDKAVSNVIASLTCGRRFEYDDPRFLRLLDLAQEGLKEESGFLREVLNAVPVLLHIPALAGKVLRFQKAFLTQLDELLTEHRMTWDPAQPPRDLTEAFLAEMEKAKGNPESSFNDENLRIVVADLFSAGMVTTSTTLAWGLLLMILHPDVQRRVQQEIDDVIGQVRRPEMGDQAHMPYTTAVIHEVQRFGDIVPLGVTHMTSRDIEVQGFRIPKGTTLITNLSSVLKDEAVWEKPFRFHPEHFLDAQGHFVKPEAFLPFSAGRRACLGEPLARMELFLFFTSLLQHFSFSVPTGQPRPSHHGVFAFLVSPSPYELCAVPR
# Procedure, shortened: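 Luminescent read-out of luciferin formed by 5 nM human CYP2D6 demethylating 30 uM Luciferin-ME EGE (Km level) over 60 min at room temperature after NADPH regeneration addition. Data normalized to full inhibition by 1.43 uM quinidine.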
# [8] = target: Guanine nucleotide-binding protein G(i) subunit alpha-1 (Homo sapiens) (UniProt P63096); experiment: qHTS Assay for Inhibitors of RGS12 GoLoco Motif Activity (Green Fluorophore) (AID 879); details: Galphai1/FITC-RGS12 GoLoco peptide, fluorescence polarization; series mostly up to 57.1 µM;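 also: negative values mean loss of peptide binding seen as reduced polarization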
# Guanine nucleotide-binding protein G(i) subunit alpha-1 (Homo sapiens), sequence (P63096 whole entry, looked up): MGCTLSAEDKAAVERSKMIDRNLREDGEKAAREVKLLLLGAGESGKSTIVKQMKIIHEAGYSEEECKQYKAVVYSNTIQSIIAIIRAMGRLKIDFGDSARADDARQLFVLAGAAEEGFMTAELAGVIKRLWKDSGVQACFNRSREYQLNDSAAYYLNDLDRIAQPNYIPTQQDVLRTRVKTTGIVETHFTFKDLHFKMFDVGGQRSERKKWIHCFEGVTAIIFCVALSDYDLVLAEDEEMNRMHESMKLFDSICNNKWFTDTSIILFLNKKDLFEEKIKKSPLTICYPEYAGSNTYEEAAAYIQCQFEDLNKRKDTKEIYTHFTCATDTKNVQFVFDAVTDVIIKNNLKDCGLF
# Procedure, shortened: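 A drop in FITC polarization marked displacement of the FITC-tagged RGS12 GoLoco peptide (10 nM) from Gαi1 (50 nM). Compounds were incubated 10 min at room temperature in Tris pH 7.5 buffer containing 150 mM NaCl, 0.1 mM GDP and 0.05% NP40; unlabeled peptide titration served as control.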
# [9] = qHTS Assay for Identification of Small Molecule Antagonists for NFkB Signaling Pathway (AID 895; active = well fitted inhibition curve with a large enough effect in the signal ratio, with a control signal flat, not every such curve was filed as active; the % refers to the signal ratio); details: NFkB beta-lactamase reporter cells, FRET ratio 460/530, stimulated with 10 pM TNF alpha; series mostly up to 38.3 µM
# Procedure, shortened: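 ME-180 NFkB-bla cells (beta-lactamase under NFkB response element), plated overnight, treated with compound then 10 pM TNF alpha (about EC50) for 5 hrs at 37 C. LiveBLAzer FRET read at 460/530 nm emission, 405 nm excitation.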
# [10] = target: Cytochrome P450 2C19 (Homo sapiens) (UniProt P33261); experiment: qHTS Assay for Inhibitors and Substrates of Cytochrome P450 2C19 (AID 899); details: recombinant CYP2C19, luciferin-H EGE luminescence; series mostly up to 57.1 µM; also: nearly all actives have a fitted effect of over 60% in size; also: potency is read from the fitted curve at half-maximal effect
# Cytochrome P450 2C19 (Homo sapiens), sequence (P33261 whole entry, looked up): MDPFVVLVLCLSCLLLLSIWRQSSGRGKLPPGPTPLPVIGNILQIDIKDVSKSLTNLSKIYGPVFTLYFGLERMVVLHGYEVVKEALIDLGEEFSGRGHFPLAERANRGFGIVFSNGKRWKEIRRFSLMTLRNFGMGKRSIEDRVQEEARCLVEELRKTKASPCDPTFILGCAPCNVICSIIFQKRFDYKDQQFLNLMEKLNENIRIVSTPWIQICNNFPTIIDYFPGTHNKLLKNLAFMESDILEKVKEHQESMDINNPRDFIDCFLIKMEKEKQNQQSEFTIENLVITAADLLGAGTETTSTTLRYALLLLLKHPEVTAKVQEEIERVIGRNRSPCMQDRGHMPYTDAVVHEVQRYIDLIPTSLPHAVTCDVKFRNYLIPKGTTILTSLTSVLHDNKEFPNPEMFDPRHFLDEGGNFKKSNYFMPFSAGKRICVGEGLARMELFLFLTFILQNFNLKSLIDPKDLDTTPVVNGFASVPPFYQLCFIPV
# Procedure, shortened: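 5 nM human CYP2C19 with 10uM Luciferin-H EGE (at KM) in 50mM KPO4, compound preincubated 10 min at 37C, then NADPH regeneration for 60 min at 37C. Luciferin read by luminescence after detection reagent; normalized to 57uM ketoconazole as full inhibition.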
structure (smiles),measurement,setting,value
C1=CC2C3C=CC(C3)C2C1 (stereo not given),outcome,[1],inactive
same,Potency,[2],inactive
same,outcome,[3],inactive
same,Potency,[4],inactive
CC(C)C(C)(C)C(C)(C)C(C)(C)S,outcome,[1],inactive
same,Potency,[2],inactive
same,outcome,[3],inactive
same,Potency,[4],inactive
Cc1ccc(O)cc1,outcome,[1],inactive
same,Potency,[2],inactive
same,outcome,[3],inactive
c1ccc2occc2c1,outcome,[1],inactive
same,Potency,[2],inactive
same,outcome,[3],inactive
same,Potency,[4],inactive
CC(=O)OC/C=C(C)/C=C/C=C(C)/C=C/C1=C(C)CCCC1(C)C,outcome,[1],inactive
same,Potency,[2],inactive
same,outcome,[3],inactive
Cc1cc(C(C)(C)C)c(O)c(C(C)(C)C)c1,outcome,[1],inactive
same,Potency,[2],inactive
same,outcome,[3],inactive
same,Potency,[4],inactive
CC(C)(C)c1ccc(O)c(O)c1,outcome,[1],inactive
same,outcome,[3],inactive
same,Potency,[4],inactive
CCCCCCCCCCCCCCCC[n+]1ccccc1,Potency,[2],inactive
same,outcome,[3],inactive
OCc1c[nH]c2ccccc12,outcome,[1],inactive
same,Potency,[2],inactive
same,outcome,[3],inactive
same,Potency,[4],inactive
O=C(Oc1ccccc1)c1ccccc1O,outcome,[1],inactive
same,Potency,[2],inactive
same,Potency,[4],inactive
Nc1cccc2c(N)cccc12,outcome,[1],inactive
same,Potency,[2],inactive
same,outcome,[3],inactive
CCCCC(CC)COC(=O)c1ccccc1C(=O)O (stereo not given),outcome,[1],inactive
same,Potency,[2],inactive
same,outcome,[3],inactive
same,Potency,[4],inactive
COc1cc(C=O)ccc1O,outcome,[1],inactive
same,Potency,[2],inactive
same,outcome,[3],inactive
same,Potency,[4],inactive
O=C(NO)c1ccccc1,outcome,[1],inactive
same,Potency,[2],inactive
same,outcome,[3],inactive
same,Potency,[4],inactive
CC(C)(c1ccc(O)cc1)c1ccc(O)cc1,outcome,[1],inactive
same,Potency,[2],inactive
same,outcome,[3],inactive
same,Potency,[5],inactive
Nc1ccc(O)cc1,outcome,[1],inactive
same,Potency,[2],inactive
Brc1ccccc1-c1ccccc1,outcome,[1],inactive
same,Potency,[2],inactive
same,outcome,[3],inactive
same,Potency,[4],inactive
O=C(c1ccccc1)c1ccccc1,outcome,[1],inactive
same,Potency,[2],inactive
same,outcome,[3],inactive
CCCC(=O)c1cc(O)c(O)cc1O,outcome,[1],inactive
same,Potency,[2],inactive
same,outcome,[3],inactive
same,Potency,[4],inactive
Nc1c2ccccc2nc2ccccc12,Potency,[2],39.8 µM (active)
same,outcome,[3],inactive
Oc1ccccc1,outcome,[1],inactive
same,Potency,[2],inactive
same,outcome,[3],inactive
same,Potency,[4],inactive
Cc1ccc2c(Cl)cc(Cl)c(O)c2n1,Potency,[4],inactive
CCN(CC)CCOc1ccc(/C(=C(\Cl)c2ccccc2)c2ccccc2)cc1,Potency,[6],inactive
same,Potency,[4],inactive
same,Potency,[7],5.01 µM (active)
NC(N)=NCCCCN=C(N)N,outcome,[8],inactive
same,outcome,[9],inactive
C[C@@H](C1=C(CCN(C)C)Cc2ccccc21)c1ccccn1,Potency,[6],0.501 µM (active)
same,Potency,[10],2.51 µM (active)
OC(CCCN1CCCCC1)(c1ccccc1)c1ccccc1,Potency,[7],0.126 µM (active)
CCOC(=O)NNc1nncc2ccccc12,Potency,[4],inactive
O=C(O)/C=C(\CC(=O)O)C(=O)O,Potency,[4],inactive
CC(=O)OCC[N+](C)(C)C,Potency,[4],inactive
C[N+](C)(C)CCO,outcome,[8],inactive
same,Potency,[4],31.6 µM (active)
COC(=O)c1c(Cl)c(Cl)c(C(=O)OC)c(Cl)c1Cl,Potency,[4],inactive
CN(C(=O)C(Cl)Cl)c1ccc(OC(=O)c2ccco2)cc1,Potency,[4],inactive
Cc1nn(-c2ccccc2)c(C)c1/C=N/N1CCN(Cc2ccccc2)CC1,Potency,[4],inactive
same,Potency,[5],10 µM (active)
COc1ccccc1N1CCN(CCN2C(=O)CC3(CCCC3)CC2=O)CC1,outcome,[8],inactive
same,Potency,[5],inactive
O=[N+]([O-])c1ccc(-c2nc(-c3ccc(F)cc3)c(-c3ccncc3)[nH]2)cc1,outcome,[8],inactive
same,Potency,[4],0.158 µM (active)
same,Potency,[5],inactive
CC(C)N(CCC(=O)c1ccc2ccccc2c1)Cc1ccccc1,outcome,[8],inactive
same,Potency,[5],inactive
same,Potency,[7],2 µM (active)
O=C1NC(c2cccc([N+](=O)[O-])c2)=CCN1c1ccccc1O,outcome,[8],inactive
same,Potency,[6],inactive
same,Potency,[7],inactive
same,Potency,[10],inactive and 6.31 µM (active)
O=C(O)Cc1ccc(OCCNC[C@H](O)c2ccccc2)cc1,Potency,[4],inactive
CN(C)c1cc2c(Nc3ccc4c(cnn4Cc4ccccc4)c3)ncnc2cn1,outcome,[8],inactive
same,Potency,[4],5.01 µM (active)
same,Potency,[5],inactive
Cn1cnc2c(NCc3ccccc3)nc(NCCO)nc21,outcome,[8],inactive
same,Potency,[6],inactive
same,Potency,[5],inactive
same,Potency,[7],3.16 µM (active) and 1.26 µM (active)
same,Potency,[10],inactive
Nc1ncnc2nc[nH]c12,Potency,[4],inactive
C1N2CN3CN1CN(C2)C3,Potency,[4],inactive
Brc1ccc([C@H]2CN3CCSC3=N2)cc1,outcome,[8],inactive
same,Potency,[5],inactive
